Assay outcomes as filed in PubChem BioAssay.
Chlamy TAG: inducers of TAG accumulation in Chlamydomonas, primary screen, qHTS, Chlamydomonas reinhardtii. calls only at 10 µM (by protocol). Nile Red fluorescence, 72 h. 44,000 compounds, 0.84% hits; call rule not given here;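 note: hits raise Nile Red signal meaning more stored TAG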
An asterisk follows results filed as active; i = inactive; + = active, no number. The entries come from a sample that favours hits as a whole.

SMILES	Chlamy TAG
c1ccc(CCN2CCN(c3ccccc3)CC2)cc1	+
c1ccc(-c2ccccc2OCCCN2CCOCC2)cc1	i
O=c1nc(-c2ccccc2)sc2ccccc12	i
O=C(Nc1cccc(F)c1)c1ccc(Br)c(S(=O)(=O)N2CCCC2)c1	i
COc1ccc(-c2ncnn2-c2sc3c(c2C#N)CCCC3)cc1OC	i
O=C(Nc1ccc2c(c1)OCO2)c1ccc(Cl)c(Cl)c1	i
CCOc1ccc(C(=O)Nc2ccc(C)cc2C)cc1	i
CC(=O)N(C1=C(N(C)C)C(=O)c2ccccc2C1=O)c1ccc(Cl)c(Cl)c1	+
CCC(CC)C(=O)Nc1ccc(C(=O)NCC(C)C)cc1	i
COc1ccc(C(=O)Nc2ccc(Br)c(C)c2)cc1	i
c1cc(CNC2CC3CCC2C3)ccn1 (stereo not given)	i
Cc1ccc(C(=O)Nc2nccs2)cc1Br	i
CCc1ccc(OCC(=O)Nc2ccc(NC(C)=O)cc2)cc1	i
CC(C)(Oc1ccc(Cl)cc1)C(=O)N1CCN(c2cccc(Cl)c2)CC1	i
Cc1c(C(=O)Nc2ccccc2C(N)=O)cccc1[N+](=O)[O-]	i
COc1ccc(S(=O)(=O)N(CC(=O)N2CCCC2)c2cc(C)cc(C)c2)cc1OC	i
Cn1c(-c2ccc(C=O)o2)nc2ccccc21	i
COCC(C)NC1C2CC3CC(C2)CC1C3 (stereo not given)	i
COc1cc(OC)cc(C(=O)N2CCN(C(=O)C(c3ccccc3)c3ccccc3)CC2)c1	i
c1coc(CN2CCN(Cc3ccncc3)CC2)c1	i
Cc1ccc(OCC(=O)N2C(C)CCCC2C)cc1C (stereo not given)	i
COc1ccc(CNCc2ccc(OC)cc2)cc1	i
CN1CCCN(Cc2ccc([N+](=O)[O-])o2)CC1	+
Cc1cc(NCc2ccccc2)nc(-c2ccccc2O)n1	i
CCSc1nc2ccccc2c(=O)n1CC	i
SMILES	Chlamy TAG
Cc1cc(N2CCOCC2)nc(NCc2ccccc2)n1	i
CC(C)(Oc1ccc(Cl)cc1)C(=O)Nc1ccc(Br)cc1F	+
CN(C)CCN1C(=O)C(=O)C(=C(O)c2ccccc2)C1c1ccccc1[N+](=O)[O-] (stereo not given)	i
OC(Cc1ccccc1)c1ccccc1 (stereo not given)	i
c1coc(-c2nnc(-c3ccco3)o2)c1	i
CCC(C)c1ccc(OCCCCN2CCN(C)CC2)cc1 (stereo not given)	i
Cc1cccc(NC(=O)COc2ccc(Br)cc2)c1C	i
CC(C(=O)NCc1cccnc1)N(c1ccccc1)S(C)(=O)=O (stereo not given)	i
O=C1c2ccccc2C(=O)N1CCN=C1NS(=O)(=O)c2ccccc21	i
CC1CCc2c(sc(NC(=O)c3ccccc3[N+](=O)[O-])c2C(N)=O)C1 (stereo not given)	i
COc1ccc(C)cc1NC(=O)c1ccc(C)c(Cl)c1	i
CS(=O)(=O)N(Cc1ccccc1Cl)c1ccc(C(=O)Nc2cccnc2)cc1	i
Clc1ccc(OCCn2ccnc2)c(Br)c1	i
O=C(c1ccc([N+](=O)[O-])cc1)N1CCN(CC2CC3C=CC2C3)CC1 (stereo not given)	+
COc1ccc(Cl)cc1-n1c(C)cc(C=O)c1C	i
Cn1cccc1CN1CCN(Cc2ccco2)CC1	i
CC(C)=C1C2CCC1C(C(=O)NCCc1cccc(Cl)c1)C2C(=O)O (stereo not given)	i
O=Cc1c(Sc2ccc(Cl)cc2)nc2ccccn2c1=O	i
COc1cccc(N2CCN(CC3CC4C=CC3C4)CC2)c1 (stereo not given)	+
CCCN1CCC(N2CCN(S(=O)(=O)c3ccc(F)cc3)CC2)CC1	i
CCC(C)c1ccccc1OCCOCCN1CCOCC1 (stereo not given)	+
Clc1ccc(N2CCN(Cc3cccs3)CC2)cc1	i
COc1cccc(CN2CCN(Cc3ccc(F)cc3)CC2)c1OC	+
Cc1ccccc1NC(=O)c1cc(Br)c(C)c(C)c1C	i
CCOc1ccc(OCCCOc2ccccc2[N+](=O)[O-])cc1	i
SMILES	Chlamy TAG
O=C(COc1ccc(Cl)cc1Br)NCCN1CCOCC1	i
NC(=O)c1ccc(NC(=O)Cc2ccc(Br)cc2)cc1	i
CC(C)c1ccc(CN2CCC(O)CC2)cc1	i
O=C(Nc1cccc(NC(=O)c2cc3ccccc3o2)c1)c1ccccc1	i
c1cc(CN2CCOCC2)cs1	i
CSc1nc2ccccc2c(=O)n1CC1CCOC(C)(C)C1 (stereo not given)	i
c1cc2c(cc1CNC1CCCCC1)OCO2	i
COc1ccc(CNCc2ccc(C)cc2C)c(OC)c1	i
O=C(c1ccc2c(c1)OCO2)N1CCN(Cc2ccccc2)CC1	i
CNCC(=O)NCC12CC3CC(CC(C3)C1)C2	i
O=C(Cc1csc2nc3sc4c(c3c(=O)n12)CCC4)N(CCO)CCO	i
O=C1C2C(c3ccccc3)C=CC(c3ccccc3)C2C(=O)N1Cc1ccco1 (stereo not given)	i
CN1CCN(CCCOc2ccc(Cl)c(Cl)c2)CC1	i
C1CCN(C2CCN(C3C4CC5CC(C4)CC3C5)CC2)CC1 (stereo not given)	i
CC1CCCC(N2CCN(Cc3ccccc3)CC2)C1 (stereo not given)	+
CCC(C)c1ccccc1OCCOCCN1CCCC1 (stereo not given)	i
Clc1ccc(CN2CCCCCC2)cc1	+
COc1cc(C)c(NC(=O)Cc2ccc(F)cc2)cc1C(C)C	i
CC(CNC(=O)c1ccc(C(C)(C)C)cc1)CN(C)C (stereo not given)	+
CC1CCC(N2CCN(c3ncccn3)CC2)C1 (stereo not given)	i
CC(CCc1ccc(O)cc1)NC1C2CC3CC(C2)CC1C3 (stereo not given)	+
CC(=O)c1cc(F)c(N2CCN(C(=O)c3ccc(F)cc3F)CC2)cc1C	i
Cc1ccc(C(O)=C2C(=O)C(=O)N(CCCN3CCOCC3)C2c2cccnc2)cc1 (stereo not given)	i
Clc1ccc(OCCCN2CCOCC2)c(Br)c1	+
Cc1cc(Cl)c(OCCOCCn2ccnc2)c(Br)c1	i
SMILES	Chlamy TAG
Oc1ccc(Br)cc1CN1CCC(N2CCOCC2)CC1	+
Cc1ccc(C(C)C)cc1OCCOCCN1CCOCC1	+
CCOc1ccccc1N(CC(=O)NC(C)(C)C)S(=O)(=O)c1ccccc1	i
Clc1cccc(N2CCN(Cc3cccs3)CC2)c1	i
O=C(N/C(=C\c1ccco1)C(=O)N1CCOCC1)c1ccc(Br)o1	i
COc1cc(NC(=O)CSCc2ccccc2)c(C(=O)O)cc1OC	i
COc1cc(C)c(CN2CCN(Cc3ccc4c(c3)OCO4)CC2)cc1C	+
O=[N+]([O-])c1ccc(CN2CCN(C3CC4CCC3C4)CC2)cc1 (stereo not given)	+
CCc1ccc(CN2CCC(C(=O)N(CC)Cc3ccccc3)CC2)cc1	+
Cc1ccc(NS(=O)(=O)c2ccc(Cl)cc2)c(C)c1	i
COc1ccccc1NN	i
CCc1ccc(NC(=O)C(=O)NCc2ccc(OC)cc2)cc1	i
O=C(Nc1ccc(Cl)cc1F)c1ccc(C(=O)Nc2ccc(Cl)cc2F)cc1	i
CC1(C)CC(NC(=O)Cc2ccccc2[N+](=O)[O-])CC(C)(C)N1	+
Cc1ccccc1NC(=O)C(=O)NC1CCCC1	i
COc1ccc(C(=O)Nc2ccc(Oc3ccc(Cl)cc3)cc2)cc1Br	i
CCOc1ccccc1NC(=O)C(=O)NCCc1c[nH]c2ccccc12	i
